Assay results published in ChEMBL document CHEMBL3988442, “University of Dundee, Small-Polar-MMV Screening Library” (2021).
Screen size: about 69,000 compounds; about 1,000 (1.4%) showed an effect of 50% or more. Shown is part of a subset that was picked to be rich in strong results.

Test system: Leishmania donovani
Assay: Leishmania intramacrophage assay
Assay type: functional, organism-based
Design: scale not given: in the data most compounds retested in dose-response had high values

## Nc1nc2c(c(NCC(c3cccnc3)N3CCOCC3)n1)CCNC2 (stereo unspecified)
30.3 µM, […]
  Percent Effect: 45.62%

## CCC(Nc1nnnn1-c1ccccc1)C(=O)NCc1cccs1 (stereo unspecified)
30.3 µM, […]
  Percent Effect: 14.73%

## Cc1cnc(C(=O)N2Cc3ncn(C)c3C(COCC(C)C)C2)cn1.O=C(O)C(F)(F)F (stereo unspecified)
30.3 µM, […]
  Percent Effect: 30.84%

## CN(CCc1noc(C2CC2)n1)C(=O)C1(N2CCCC2)CCCC1
30.3 µM, […]
  Percent Effect: 28.86%

## Cc1cc(NC(=O)NCCc2cccs2)n(C)n1
30 µM, 30.03 µM
  Percent Effect: -9.195%

## O=C(CN1CCCS1(=O)=O)NCCOc1ccc2c(c1)CCC2
30 µM, 30.03 µM
  Percent Effect: 22.18%

## CCc1nc(C2CCCN2c2ncc(C(N)=O)cc2Cl)no1 (stereo unspecified)
30.3 µM, […]
  Percent Effect: -6.943%

## Cc1nc(-c2ncc(C(=O)NCCNc3ncccc3C)c(O)n2)cs1
30.3 µM, […]
  Percent Effect: 28.4%

## Cc1cccnc1NCCNC(=O)c1cnc(-c2cccs2)nc1O
30.3 µM, […]
  Percent Effect: 22.97%

## Cc1cccnc1NCCNC(=O)c1cnc(-c2ccccn2)nc1O
30.3 µM, […]
  Percent Effect: 81.9%

## O=C(c1occc1CN1C(=O)Cc2ccccc21)N1CCCCCC1
30.3 µM, […]
  Percent Effect: 31.83%

## Cc1cc(NC(=O)c2ccccc2Br)n(C)n1
30.3 µM, […]
  Percent Effect: -1.29%

## CC(C1CCN(Cc2ccccc2OC(F)F)CC1)N1CCOCC1 (stereo unspecified)
30.3 µM, […]
  Percent Effect: 38.92%

## CC(C)Oc1cccc(CN2CCC(c3n[nH]c4ncccc34)CC2)c1
30.3 µM, […]
  Percent Effect: -3.157%

## CC(C1CCN(Cc2ccc(N(C)C)nc2)CC1)N1CCOCC1 (stereo unspecified)
30.3 µM, […]
  Percent Effect: 35.27%

## CC(C1CCN(Cc2cccc(OC(F)F)c2)CC1)N1CCOCC1 (stereo unspecified)
30.3 µM, […]
  Percent Effect: 37.87%

## CC(C1CCN(Cc2ccc(OC(F)F)cc2)CC1)N1CCOCC1 (stereo unspecified)
30.3 µM, […]
  Percent Effect: 57.26%

## CC(C)Oc1cccc(CN2CCC(C(C)N3CCOCC3)CC2)c1 (stereo unspecified)
30.3 µM, […]
  Percent Effect: 60.52%

## CN1CCN(C(=O)c2n[nH]c3c2CN(C2CCOC2)CC3)CC1 (stereo unspecified)
30.3 µM, […]
  Percent Effect: 7.447%

## CCc1c(C)sc2c1c(N)nc(=O)n2CCN1CCCCC1
30.3 µM, […]
  Percent Effect: 45.7%

## OC(CN1CCC(c2ccn[nH]2)CC1)c1ccccc1F (stereo unspecified)
30 µM
  Percent Effect: 30.71%

## COC[C@@]12CCC[C@@H]1CN(C(=O)COC1CCCC1)C2
30.3 µM, […]
  Percent Effect: 36.81%

## Cc1ccc(N2CCC3(CC2)CC(OCC(=O)N(C)C)CO3)nn1 (stereo unspecified)
30 µM, 30.03 µM
  Percent Effect: 10.68%

## CN(C)C(=O)CO[C@H]1CO[C@@]2(CCN(Cc3ccsc3)C2)C1.O=C(O)C(F)(F)F
30.3 µM, […]
  Percent Effect: 39.07%

## CN(C)C(=O)CO[C@H]1CO[C@@]2(CCN(Cc3ccoc3)C2)C1
30.3 µM, […]
  Percent Effect: 51.04%

## CN(C)C(=O)COC1COC2(CCN(c3cccc(F)c3)CC2)C1.O=C(O)C(F)(F)F (stereo unspecified)
30.3 µM, […]
  Percent Effect: 52.62%

## CCOC1COC2(CCN(Cc3cccc(F)c3)CC2)C1.O=C(O)C(F)(F)F (stereo unspecified)
30 µM, 30.03 µM
  Percent Effect: 37.88%

## CN(C)C(=O)COC1COC2(CCN(c3ncccn3)CC2)C1 (stereo unspecified)
30.3 µM, […]
  Percent Effect: 64.89%

## COc1ccccc1CN1CC[C@]2(C[C@@H](OCC(=O)N(C)C)CO2)C1.O=C(O)C(F)(F)F
30.3 µM, […]
  Percent Effect: 48.44%

## COc1ccc(OCC(=O)NS(=O)(=O)c2ccc(Br)s2)cc1
30 µM
  Percent Effect: -22.07%

## Cc1occc1C(=O)N1CCCn2cnc(CN3CCCC3=O)c2C1
30.3 µM, […]
  Percent Effect: 1.546%

## CCOc1ccc(NC(C)=O)cc1S(=O)(=O)Nc1ccon1
30.3 µM, […]
  Percent Effect: 32.01%

## CC(C)C(=O)Nc1ncn(Cc2cccc(Br)c2)n1
30.3 µM, […]
  Percent Effect: 26.25%

## O=C(c1ccoc1)N1CC[C@@H]2O[C@@H](COCC3CCOCC3)CC[C@@H]21
30.3 µM, […]
  Percent Effect: 5.212%

## Cn1ncc(Cl)c1C(=O)N1CCC(c2nnsc2S(C)(=O)=O)CC1
30.3 µM, […]
  Percent Effect: 50.11%

## Cn1nccc1C(=O)N1CCC(c2nnsc2S(C)(=O)=O)CC1
30.3 µM, […]
  Percent Effect: 17.02%

## Cn1nc(C2CC2)cc1C(=O)N1CCC(c2nnsc2S(C)(=O)=O)CC1
30.3 µM, […]
  Percent Effect: 16.49%

## N#Cc1ccc(C(=O)N2CC[C@H]3[C@H]2CCN3CC2CCOCC2)cc1.O=C(O)C(F)(F)F
30.3 µM, […]
  Percent Effect: 9.058%

## Cc1nc(CNc2ccccc2CCC(F)(F)F)cs1
30.3 µM, […]
  Percent Effect: 6.456%

## O=C(Nc1ccccn1)c1csc(NC2CCCC2)n1
30.3 µM, […]
  Percent Effect: -23.02%

## Cc1cnc(NC(=O)c2csc(NCC(C)C)n2)s1
30.3 µM, […]
  Percent Effect: 62.13%

## O=C(Nc1nccs1)c1csc(NC2CCCC2)n1
30.3 µM, […]
  Percent Effect: 48.24%

## Cc1cnc(NC(=O)c2csc(NC3CCCC3)n2)s1
30.3 µM, […]
  Percent Effect: 92.33%

## Cc1cccc(NC(=O)c2csc(NCC(C)C)n2)n1
30.3 µM, […]
  Percent Effect: -8.581%

## CC(=O)NCC1CCC2(CCN(c3nccc(C4CCCC4)n3)CC2)O1 (stereo unspecified)
30.3 µM, […]
  Percent Effect: 3.551%

## Cn1cc(N2CC3(COCCN(Cc4ccccn4)C3)OCC2=O)cn1.O=C(O)C(F)(F)F (stereo unspecified)
30.3 µM, […]
  Percent Effect: 33.72%

## COc1cccc(C(=O)NCC2CCN(C(=O)c3ccoc3)CC2)c1
30.3 µM, […]
  Percent Effect: 42%

## CCn1cc(CN2C[C@H]3CC[C@@H]2CN(C(=O)c2ccncc2)C3)cn1
30.3 µM, […]
  Percent Effect: -21.9%

## CCC(C)c1csc(NC(=O)c2sc(-c3nnc[nH]3)nc2C)n1 (stereo unspecified)
30.3 µM, […]
  Percent Effect: 32.74%

## CCC(C)c1csc(NC(=O)Cc2csc(-c3nnc[nH]3)n2)n1 (stereo unspecified)
30.3 µM, […]
  Percent Effect: 56.95%

## CC(C)c1nnc(NC(=O)Cc2csc(-c3nnc[nH]3)n2)s1
30.3 µM, […]
  Percent Effect: 6.395%
